Data as given in PubChem BioAssay AID2283302 (EPA ToxCast).
Results filed as inconclusive are left out. Activity calls are given as the source filed them. The calls were made as follows: active = hit-call score of the fitted dose curve at least 0.9, where 1 is the maximum; inconclusive = response in the unintended direction; inactive = score below 0.9.

target: rat Gamma-HydroxyButyrate Receptor (GHB), Tspan17 (gene 306771) (UniProt Q4V8E0); experiment: NVS_GPCR_rGHB: NovaScreen (NVS) G Protein-Coupled Receptor Assay for rat Gamma-HydroxyButyrate Receptor (GHB)
Sequence (Q4V8E0 whole entry, looked up): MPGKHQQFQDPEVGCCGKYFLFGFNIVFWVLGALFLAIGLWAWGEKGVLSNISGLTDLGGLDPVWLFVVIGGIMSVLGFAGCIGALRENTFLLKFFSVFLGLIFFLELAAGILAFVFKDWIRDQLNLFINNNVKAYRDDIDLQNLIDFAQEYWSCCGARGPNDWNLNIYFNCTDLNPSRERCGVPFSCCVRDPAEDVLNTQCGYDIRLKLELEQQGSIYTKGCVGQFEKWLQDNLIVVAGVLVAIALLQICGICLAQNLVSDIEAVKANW
Description: NVS_GPCR_rGHB is a biochemical, single-readout assay that uses extracted gene-proteins from Rat forebrain in a tissue-based cell-free assay. Measurements were taken 1 hour after chemical dosing in a 48-well plate.NVS_GPCR_rGHB is one of one assay component(s) measured or calculated from the NVS_GPCR_rGHB assay. It is designed to make measurements of radioligand binding, a form of binding reporter, as detected with scintillation counting signals by Filter-based radiodetection technology.Data from the assay component NVS_GPCR_rGHB was analyzed into 1 assay endpoint. This assay endpoint, NVS_GPCR_rGHB, was analyzed in the positive analysis fitting direction relative to DMSO as the negative control and baseline of activity. Using a type of binding reporter, loss-of-signal activity can be used to understand changes in the binding as they relate to the gene Tspan17. Furthermore, this assay endpoint can be referred to as a primary readout, because the performed assay has only produced 1 assay endpoint. To generalize the intended target to other relatable targets, this assay endpoint is annotated to the gpcr intended target family, where the subfamily is metabotropic glutamate receptor.
Binding assays used specific radioligands (tritiated, iodinated) with non-radioactive competitive displacement ligands in agonist or antagonist protocols (as indicated) and various reference compounds and inhibitors to titrate specific binding to receptors and transporters. Most enzyme assays (CYPs, kinases, phosphatases, proteases, HDACs) used recombinant protein and specific substrates (fluorescence mostly, some colorimetric and radioactive) and inhibitors, followed by a biochemical separation of substrate and product. All assays for the biochemical HTS were initially run in duplicate at a single concentration (10 uM for CYP450 assays and 25 uM for all others). Assay-chemical combinations meeting a pre-defined threshold (e.g., 30% inhibition and other criteria defined below) were then run in singleton concentration-response format with maximum concentration of 20 uM for CYPs and 50 uM for all others. Each assay was run with positive and negative controls, and concurrent controls on every plate. The follow-up (secondary) screen tested active chemical-pairs in concentration series, as well as a few additional assays not tested in the primary screen, some selected negative inactives, and several cases re-run in the concentration series for confirmatory purposes.

| SMILES | outcome | AC50 |
| --- | --- | --- |
| COP(=S)(OC)Oc1nc(Cl)c(Cl)cc1Cl | inactive | – |
| Clc1nc(Cl)nc(Nc2ccccc2Cl)n1 | – | 18.6 µM (active) |
| Cc1cc(Cl)ccc1OCC(=O)O | – | 25 µM (active) |
| CCOC(=O)CC(SP(=S)(OC)OC)C(=O)OCC (centres undefined) | inactive | – |
| CC(C)Oc1cccc(NC(=O)c2ccccc2C(F)(F)F)c1 | inactive | – |
| CC(C1CC1)C(O)(Cn1cncn1)c1ccc(Cl)cc1 (centres undefined) | inactive | – |
| N#CSCSC#N | – | 19.5 µM (active) |
| CO[C@@H]1[C@H](OC(=O)NC(=O)CCl)CC[C@]2(CO2)[C@H]1[C@@]1(C)O[C@@H]1CC=C(C)C | inactive | – |
| CCOP(=O)(OCC)Oc1nc(Cl)c(Cl)cc1Cl | inactive | – |
